Sampled rows, rich in hits. Any-hit rate of the full collection: about 11%.
Luciferase inh – Firefly luciferase inhibition profiling of diverse chemical library using quantitative high-throughput screening. Luciferin 4-monooxygenase (Photinus pyralis), P08659. purified P. pyralis luciferase, luminescence, biochemical. Potency, µM (titrated, usually from 115 µM), most hits filed as inhibitors. 76,000 tested, 2.5% active. AID 1347043, 2019; also: nearly all actives have a fitted effect of over 65% in size
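FLuc 10nM, D-luciferin 10uM, ATP 10uM, Mg acetate 10mM, Tris acetate pH 7.5, Tween/BSA; cpd qHTS; enzyme added last; CCD luminescence.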
NIH3T3 tox – Cytotoxic Profiling in NIH 3T3 Cell Line of Diverse Libraries Using Quantitative High-Throughput Screening. NIH 3T3 viability, CellTiter-Glo ATP luminescence, 48-72 h. Potency, µM (top dose mostly 96.7 µM), for inactives: top-dose activity change, negative = cytotoxicity, hits mostly inhibitors. 94,000 tested, 4.3% active; also: nearly all actives have a fitted effect of over 55% in size
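Cells were seeded at 400 per well, treated with pin-transferred compound, and kept 48 or 72 hr at 37 °C before CellTiter-Glo addition and luminescence imaging of cellular ATP.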
hNpr1 antagonist – Natriuretic polypeptide receptor (hNpr1) antagonism - Primary qHTS | Atrial natriuretic peptide receptor 1 (Homo sapiens), P16066 | HEK293 hNpr1 GloSensor cGMP, ANP-stimulated luminescence | Potency, µM (doses to about 46.3 µM), inactives show at the highest dose activity change, negative = inhibition, most hits filed as inhibitors | 76,000 tested, 1.6% active; calls by dose curve; also: nearly all actives have a fitted effect of over 60% in size
Target sequence (P16066 whole entry, looked up): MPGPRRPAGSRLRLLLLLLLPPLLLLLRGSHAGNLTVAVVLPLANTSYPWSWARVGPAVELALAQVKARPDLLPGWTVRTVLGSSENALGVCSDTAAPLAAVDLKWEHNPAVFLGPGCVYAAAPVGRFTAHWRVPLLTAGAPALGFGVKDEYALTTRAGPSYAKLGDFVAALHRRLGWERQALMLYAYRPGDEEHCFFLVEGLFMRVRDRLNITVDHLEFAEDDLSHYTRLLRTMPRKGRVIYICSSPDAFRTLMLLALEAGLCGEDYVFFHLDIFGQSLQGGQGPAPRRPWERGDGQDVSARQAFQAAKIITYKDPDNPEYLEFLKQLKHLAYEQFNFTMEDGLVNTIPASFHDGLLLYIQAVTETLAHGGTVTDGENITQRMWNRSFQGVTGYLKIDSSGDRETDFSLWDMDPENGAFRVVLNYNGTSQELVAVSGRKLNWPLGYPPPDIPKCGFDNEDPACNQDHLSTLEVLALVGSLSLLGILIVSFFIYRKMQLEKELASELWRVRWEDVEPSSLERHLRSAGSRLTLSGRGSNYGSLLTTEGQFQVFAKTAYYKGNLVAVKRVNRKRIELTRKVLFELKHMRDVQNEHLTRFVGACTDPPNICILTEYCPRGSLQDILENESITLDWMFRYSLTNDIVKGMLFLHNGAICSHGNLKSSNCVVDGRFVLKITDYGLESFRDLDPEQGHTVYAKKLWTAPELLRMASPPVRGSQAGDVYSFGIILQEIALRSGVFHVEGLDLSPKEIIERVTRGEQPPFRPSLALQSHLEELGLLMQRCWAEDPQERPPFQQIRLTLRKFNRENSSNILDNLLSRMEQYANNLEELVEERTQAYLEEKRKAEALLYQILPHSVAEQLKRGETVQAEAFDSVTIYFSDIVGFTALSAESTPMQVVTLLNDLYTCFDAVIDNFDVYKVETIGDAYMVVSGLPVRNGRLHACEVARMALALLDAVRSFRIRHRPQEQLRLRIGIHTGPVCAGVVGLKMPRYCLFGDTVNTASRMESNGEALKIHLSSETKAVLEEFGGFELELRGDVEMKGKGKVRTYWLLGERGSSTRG
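Compound pre-incubated 30 min at room temperature on GloSensor-loaded HEK293 cells stably carrying hNpr1 and the pGS-40F cGMP biosensor. Stimulation uses hNppA at 0.1 nM final; luminescence is taken at baseline and 20 min post-agonist.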
HEK cytotox – Cytotoxic Profiling in HEK 293 Cell Line of Diverse Libraries Using Quantitative High-Throughput Screening | HEK 293 viability, ATP luminescence (CellTiter-Glo), 48-72 h | Potency, µM (doses to about 115 µM), for inactives: at the highest dose activity change, negative = cytotoxicity, actives largely listed as inhibitors | 94,000 tested, 6.6% active | AID 1345083, 2018; also: nearly all actives have a fitted effect of over 60% in size
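Luminescence from cellular ATP, measured with CellTiter-Glo, indicates HEK 293 viability. Cells plated at 250 cells/well are treated with compound for 48 or 72 hr at 37 degree Celsius before reagent addition.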
* hit, by the source's call; i = inactive; ? = inconclusive; nt = no result given; ! = repeats disagree; [ ] = remark or other dose. Unless noted, calls follow the shape of the dose curve; as a rule, active = well fitted curve in the direction sought with a large enough effect; inconclusive = small, poorly fitted or top-dose-only effect, or another doubt; inactive = no such curve, though single readings can be large; an effect the other way counts as inactive or inconclusive. % is scaled to controls: 0 for no effect and ±100 for the full control effect; potency is read from the fitted curve at half-maximal effect.

SMILES	Luciferase inh	NIH3T3 tox	hNpr1 antagonist	HEK cytotox
CC1Oc2ccc(NC(=O)C3CCCC3)cc2CN(Cc2ccc(F)cc2)C1=O (centres undefined)	i	25µM*	-22%	?
CN(C)CC1(O)CCN(C(=O)Cn2cc(C(=O)C3CC3)c3ccccc32)C1 (centres undefined)	i	-19%	-1%	-4%
COC1C(=O)N(c2cccc(F)c2)C12CCN(S(=O)(=O)Cc1ccccc1)CC2 (centres undefined)	i	-17%	-3%	?
Cc1noc(C)c1-c1cc2c(cc(C)n2C)c(-c2cccc(CO)c2)n1	i	45µM*	-20%[70.6 µM]	?
CCOC(=O)c1ccc(Nc2nc(-c3ccccc3)no2)cc1	?	?	-30%	?
O=C(NC1CCCCC1)N1CCC(OCc2noc(C3CCCO3)n2)CC1 (centres undefined)	nt	-21%	nt	-15%
Cc1oc2ccn(Cc3cccc(F)c3)c(=O)c2c1C(=O)NCc1cccc(F)c1	i	?	-16%	?
CC(=O)N1CCN(c2nc3c(s2)CC(C(=O)Nc2cc(Cl)ccc2F)CC3)CC1 (centres undefined)	i	?	-22%	40µM*
CN1CCN(c2ccc3ncc(Nc4ccccc4-c4ccccc4)n3n2)CC1	i	25µM*	?	40µM*
Cc1cccc(CN2CCCC3(Cc4ccccc4CNC3=O)C2)c1 (centres undefined)	nt	-2%	nt	-18%
Cc1cccc(OCC(=O)NCCn2cccc2-c2nc(-c3ccc4c(c3)OCO4)no2)c1	14µM*	?	-16%	?
O=C(NCCCc1ccccc1)C1CCCN(Cc2cccc(-c3ccsc3)c2)C1 (centres undefined)	nt	35µM*	nt	40µM*
O=C(NC1CCCN(c2cc(-c3ccc(F)cc3)[nH]n2)C1)c1cc(F)ccc1F (centres undefined)	i	?	-21%	45µM*
COc1ccc(-c2[nH]nc3ncc(-c4ccc(OC)nc4)nc23)c(C)c1	i	?	4%[70.6 µM]	22µM*
CCCCn1c(=O)c(C(=O)NC)nc2cccnc21	nt	1%[138 µM]	nt	i
CC(=O)N1CCC(C(=O)N[C@H]2CCN3C(=O)N(c4ccc(OC(F)(F)F)cc4)C(=O)[C@@H]3C2)CC1	i	-11%	-2%	-12%
CN1CCN(c2cc(=O)c3ccnc(-c4ccc(F)cc4)c3o2)CC1	i	?	-2%[70.6 µM]	i
O=C(NCc1nnc2c(-c3nc(C4CC4)no3)cccn12)c1ccccc1Cl	i	-17%	2%	-20%
COc1ccc(-c2cc(N3CCN(C(=O)c4c[nH]c5ccccc45)CC3)n[nH]2)cc1	i	25µM*	0%	?
CN(C)c1cccc(C(=O)NC2CCCN(c3cc(-c4ccc(Cl)cc4)[nH]n3)C2)c1 (centres undefined)	?	?	-19%	?
Cc1cccc(-c2noc([C@@H]3C[C@@H](O)CN3Cc3ccccn3)n2)c1	50µM*	-27%[138 µM]	-25%[70.6 µM]	?
CCN(Cc1ccccc1)C(=O)CC1CCCN(c2cn[nH]c(=O)c2)C1 (centres undefined)	i	-13%	2%	-2%
O=C(NC1CCCCC1)N1Cc2[nH]cnc2C[C@H]1c1nc(-c2ccc3ccccc3c2)no1	25µM*	1%	0%	-5%
COc1ccc(-c2cc(C(=O)NCc3cccc(C(F)(F)F)c3)c3cnn(C)c3n2)cc1	nt	32µM*	nt	35µM*
CN1CC(=O)N(c2cccnc2)Cc2c1ncnc2N1CCC(c2ccccc2)CC1	i	?	-4%	?
SMILES	Luciferase inh	NIH3T3 tox	hNpr1 antagonist	HEK cytotox
Cn1ncc2c(C(=O)NCc3cccc(Cl)c3)cc(-c3ccc(Cl)cc3Cl)nc21	nt	-22%	nt	-7%
COc1cccc(CNC(=O)c2nnn3cc(C)[nH]c(=O)c23)c1	i	-15%	2%	12%
CC1Oc2ccc(NC(=O)c3ccc(F)cc3F)cc2CN(Cc2ccccc2Cl)C1=O (centres undefined)	i	?	-21%	50µM*
Cc1cc(Cn2cc3c4c(cccc42)[C@H](CC(C)C)N[C@H](C(=O)NCCN2CCOCC2)C3)no1	i	?	1%	?
Cc1cc2c(-c3ccc(CO)cc3)nc(-c3c(C)noc3C)cc2[nH]1	i	10µM*	-1%[70.6 µM]	?
CCNC(=O)N(C1CC1)C1CCOC2(CCN(C(=O)Nc3ccccc3F)CC2)C1 (centres undefined)	i	-7%	4%	-4%
COc1ccc(CCC(=O)N2CCC3(CC2)NC(=O)N(c2cccc(Cl)c2)N3)cc1	i	?	-4%	?
COc1ccc(NC(=O)Nc2ccc(C)n(CC(=O)Nc3ccc(C)c(C)c3)c2=O)cc1	0.71µM*	-28%	-15%	?
Cc1ccc(CN2CCc3nc(C(=O)Nc4nc(C)cs4)oc3CC2)cc1	i	?	-21%[70.6 µM]	71µM*
CC(C)C[C@@H]1N[C@H](C(=O)NC2CCCC2)Cc2cn(CC3CC3)c3cccc1c23	i	35µM*	4%[70.6 µM]	45µM*
COc1ccc(C(=O)N[C@H]2C[C@@H](Cc3cc(-c4ccccc4)on3)C2(C)C)cc1	?	50µM*	?	45µM*
CCCc1nc(C(=O)N2CCCCC2C(=O)OCC)cs1 (centres undefined)	i	-6%	3%	4%
CN(C)CCNC(=O)c1n[nH]c2c1CN(C(=O)c1cccc(OC(F)(F)F)c1)CC2	nt	-7%	nt	i
Cc1nn2c(c1-c1ccccc1OCc1ccccc1)N(Cc1cccc(O)c1)CCC2	i	25µM*	?	28µM*
COc1ccc(NC(=O)N2CCc3c(C(=O)NC(C)C)cccc32)cc1	0.28µM*	?	2.5µM*	25µM*
O=C(NC1CCN(c2ccc3nnc(-c4ccccc4)n3n2)C1)c1ccc(Cl)cc1 (centres undefined)	nt	-23%	nt	-18%
COC(=O)c1c(S(=O)(=O)N2CCCCCCC2)sc2c1CCN(C(=O)C1CC=CCC1)C2 (centres undefined)	i	?	-12%	45µM*
COc1ccccc1-c1cc(C(=O)NCc2c(C)cc(C)[nH]c2=O)c2c(c1)ncn2C	i	40µM*	5%[70.6 µM]	?
CC1(c2ccccc2)N(Cc2ccccc2F)C(=O)OC12CCN(C(=O)c1cccc(C#N)c1)CC2 (centres undefined)	i	7.1µM*	2%	-13%
CC1CCN(CC2CCCCCN2C(=O)Nc2ccc3c(c2)OCCO3)CC1 (centres undefined)	16µM*	-14%	-13%	?
CC1=NS(=O)(=O)N(C)C=C1C(=O)OCc1nc(-c2ccc3c(c2)OCO3)no1	?	-6%	11µM*	-10%
CC1(c2ccccc2)N(Cc2ccc(O)cc2)C(=O)OC12CCN(C(=O)c1cnccn1)CC2 (centres undefined)	i	32µM*	-8%	-5%

Bioassay records (PubChem)
